High-throughput results from PubChem BioAssay.
The list is not random: actives were taken first. Their share in the collection is about 8%.
HT1080NT lethal: kills 2HG-producing HT-1080-NT fibrosarcoma cells; HT-1080-NT fibrosarcoma viability, CellTiter-Glo ATP luminescence, 48 h; Potency, µM (highest dose often 46.1 µM), inactives show top-dose activity, negative = less viability, actives largely listed as cytotoxic; 360,000 tested, 1.6% active;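 further: NT is the 2HG producing partner of a matched IDH1 knockdown line; 0% = DMSO-treated cells and -100% = media-only wells without cells; nearly all actives have a fitted effect of over 55% in size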
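HT-1080-NT; 750 cells/well; 5% FBS RPMI; 48 h compound, 37 degrees C; CellTiter-Glo luminescence; curve fitting and curve-class assignment.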
KB-V1 MDR tox: KB-V1 MDR subline cytotoxicity | KB-V1 MDR cells viability, CellTiter-Glo, 72 h | Potency, µM (doses to about 46.1 µM), usual class: cytotoxic | 400,000 tested, 3.4% active | AID 1347076; further: on the % scale 0 is the no-effect control and ±100 the full control effect; nearly all actives have a fitted effect of over 60% in size
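qHTS viability screen in drug-selected KB-V1 MDR cells: 72 h compound treatment at 37 degrees C, ATP luminescence end point.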
SW480 rereplic: induces DNA re-replication in SW480 colon adenocarcinoma cells | SW480 DNA re-replication, Hoechst DNA content imaging, 48 h | Potency, µM (highest dose often 46.1 µM), for inactives: top-dose re-replication activation, usual class: activators | 340,000 tested, 1.8% active; further: % of control where 0% means no effect; nearly all actives have a fitted effect of over 55% in size
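Quantitative HTS format with DMSO vehicle controls; 48 hr drug incubation at 37 C, then 40 min Hoechst staining and scanning imager measurement at 405 nm excitation.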
KB-3-1 cytotox: kills parental KB-3-1 adenocarcinoma cells; Potency, µM (series often up to 46.1 µM), most hits filed as cytotoxic; KB-3-1 viability, CellTiter-Glo ATP luminescence, 72 h; 400,000 tested, 1.4% active; further: on the % scale 0 is the no-effect control and ±100 the full control effect; nearly all actives have a fitted effect of over 60% in size
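Here the drug-naive KB-3-1 line serves as comparator for MDR sub-line selectivity; cells received compound titrations, 72 h at 37 °C, then CellTiter-Glo readout.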
HT1080 IDH1KD tx: toxicity to HT-1080 IDH1 knockdown cells (counter line) | HT-1080 IDH1 knockdown viability, ATP luminescence, 48 h | Potency, µM (series often up to 46.1 µM), for inactives: at the highest dose activity, negative = toxicity, most hits filed as cytotoxic | 360,000 tested, 2% active;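 further: 0% = DMSO wells and -100% = cell-free medium wells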
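Knockdown cells (IDH1KD HT-1080) received compounds 2 h after plating at 750 cells/well and were kept 48 h at 37 °C in 5% FBS RPMI. A CellTiter-Glo luminescence read gave % activity for curve fitting.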
MCF10A rerep: inducers of DNA re-replication in MCF 10A breast cells; MCF 10A DNA re-replication, Hoechst nuclear intensity, 48 h; Potency, µM (titrated, usually from 46.1 µM), inactives show top-dose activity, positive = re-replication, actives largely listed as activators; 350,000 tested, 2.9% active; further: % of control where 0% means no effect; nearly all actives have a fitted effect of over 50% in size
Starred values were filed as active, the others as inactive; i = inactive; ? = inconclusive; . = no result given; ! = not active in a repeat; [ ] = dose if it differs, or a comment. The call rests on the fitted dose curve; in most records, active means well fitted curve in the direction sought with a large enough effect; inconclusive means small, poorly fitted or top-dose-only effect, or another doubt; inactive means no such curve, though single readings can be large; an effect the other way counts as inactive or inconclusive. Potency means the concentration at half of the fitted maximal effect.

SMILES	HT1080NT lethal	KB-V1 MDR tox	SW480 rereplic	KB-3-1 cytotox	HT1080 IDH1KD tx	MCF10A rerep
Cn1c(=O)c2nc3ccccc3nc2n(C)c1=O	0%	i	-55%	i	-4%	0.73µM*
COc1cc(NC(=O)c2ccccn2)cc(OC)c1OC	14%	i	-69%	i	6%	8%
CC(=O)c1c(C)[nH]c(C(=O)CSc2ncnc3sc(-c4ccccc4)cc23)c1C	0%	7.3µM*	.	i	?	11%
CN1CCN(C2=Cc3cc(Cl)ccc3Sc3cc(F)ccc32)CC1	?	18µM*	?	?	?	13µM*
CCOC(=O)c1c(C)[nH]c(C(=O)NCCc2ccc(OC)c(OC)c2)c1C	-24%	?	-1%	i	-15%	-1%
COc1ccc(C(=O)NC(=S)Nc2ccccc2N2CCCCC2)cc1[N+](=O)[O-]	-21%	?	-2%	?	-19%	?
N#C/C(=N\Nc1ccc(Cl)cc1)C(=O)c1ccccc1	2.6µM*	i	10%	?	?	23µM*
O=C(Nc1nnc(-c2ccncc2)s1)Nc1cccc2ccccc12	.	i	.	i	.	.
O=c1cc(-c2ccccc2)nc2c(-c3ccccc3)c(C(F)(F)F)[nH]n12	?	?	?	i	?	8.2µM*
CS(=O)(=O)N1CCN(c2ccccc2NC(=O)c2cccc3ccccc23)CC1	8%	i	-5%	i	11%	8%
c1ccc(-c2cc(-c3ccncc3)nc3ccc4ccccc4c23)cc1	?	?	?	i	-30%	15µM*
Cc1nn(-c2ccccc2)c2c1N(CCCC(=O)NCc1ccccc1)C(=O)CS2	.	16µM*	.	?	.	.
O=C1[C@@H](Oc2ccccc2)[C@@H](c2ccncc2)N1c1ccccc1	?	i	?	i	21µM*	9%
CCC(C)C(=O)Nc1nccs1 (configuration not stated)	8%	i	1.5µM*	i	3%	2%
COc1ccc(S(=O)(=O)Nc2cc(SCC(=O)O)c(O)c3ccccc23)cc1	?	?	?	?	-6%	-11%
COc1cc(OC)c(C(=O)N2CCN(c3ccccn3)CC2)cc1OC	-2%	i	-45%	i	2%	-1%
CCn1c(N2CCN(S(=O)(=O)CC)CC2)nc2ccccc21	11%	?	-8%	i	12%	-6%
COc1ccc(C(CNC(=O)c2ccc(OCc3c(C)noc3C)cc2)N2CCCC2)cc1 (configuration not stated)	2%	1.5µM*	-5%	?	2%	8%
COc1ccc2[nH]c(C(=O)NCCc3ccccc3)cc2c1	25%	i	-9%	i	13%	-4%
CN(C)c1ccc(/C=C/c2cc[n+](C)c3ccc4ccccc4c23)cc1	.	?	.	0.92µM*	.	.
O=C(Nc1ccc2c(c1)OCCO2)c1cccc(S(=O)(=O)N2CCCCC2)c1	-3%	16µM*	0%	i	-11%	?
Cc1ccnc(SCCn2c(N3CCC(C)CC3)nc3c2c(=O)n(C)c(=O)n3C)n1	-1%[9.24 µM]	i	-3%	i	4%	0%
CSc1n[nH]c(-c2sccc2OCc2ccc(C)cc2)n1	-2%	16µM*	-5%	i	7%	19%
Cc1ccc(NC(=O)COC(=O)CSC(=S)N2CCOCC2)cc1	6%	i	-45%	i	13%	2%
Nc1nc(SCC(=O)c2cc3ccccc3o2)n[nH]1	4%	i	-2%	i	1%	2%
SMILES	HT1080NT lethal	KB-V1 MDR tox	SW480 rereplic	KB-3-1 cytotox	HT1080 IDH1KD tx	MCF10A rerep
COc1ccccc1Nc1nnc(SCC(=O)Nc2nc(-c3ccc(F)cc3)cs2)s1	23µM*	i	?	i	?	66%
CCN(CC(=O)NC(C)C)C(=O)C(CCSC)NC(=O)c1cccc(C)c1 (configuration not stated)	-1%	23µM*	-3%	i	-2%	2%
CCCn1c(=O)c2ccccc2n2c(SCC(N)=O)nnc12	-1%	i	18%	i	1%	0%
COc1ccc(OC)c(N2C(=O)CC(Cc3ccc(Cl)cc3)C2=O)c1 (configuration not stated)	2%	i	-2%	i	-1%	-2%
CN(C)c1ccc(C2NC(=O)c3ccccc3N2)cc1 (configuration not stated)	-22%	13µM*	?	?	-23%	?
O=C(CCNS(=O)(=O)c1cccc2nonc12)NC1CCCc2ccccc21 (configuration not stated)	-4%	23µM*	6%	i	-8%	18%
CCOC(=O)c1cc(-c2ccccc2)n(CCC(=O)N2CCN(c3ccccc3OC)CC2)c1C	-11%	?	7%	i	-17%	?
CN=Cc1nc(-c2ccccc2)oc1O	-5%	i	-6%	i	-10%	-1%
COCc1c(C(=O)N2CCN(Cc3ccc(C#N)cc3)CC2)oc2ccccc12	-15%	13µM*	-1%	?	-1%	?
CC1Nc2ncnc(N3CCN(c4ccccc4)CC3)c2N(Cc2ccc(Br)cc2)C1=O (configuration not stated)	-27%	?	6%	?	?	16µM*
CC(=O)Nc1cccc(NC(=O)c2ccccc2OCc2c(C)noc2C)c1	1%	i	1%	i	-9%	1%
Cc1cccc(CN2C(=O)c3ccccc3Sc3ccc(C(=O)N4CCCC4)cc32)c1	.	i	.	?	.	.
CCC12CN3CC(CC)(CN(C1)C3c1cccc(OC)c1O)C2=O (configuration not stated)	.	i	.	i	.	.
Cn1c(=O)[nH]c(=O)c2c1nc(Br)n2CCCSc1nc2ccccc2o1	?	?	7.3µM*	?	?	13µM*
CC1(C(=O)Nc2ccc3c(c2)OCCO3)CCN1C(=O)Cc1ccc(-c2ccccc2)cc1 (configuration not stated)	?	18µM*	.	?	?	.
COc1ccc(-c2csc(NC(=O)c3ccc(S(=O)(=O)N4CCc5ccccc5C4)cc3)n2)cc1	-22%	i	-1%	?	?	?
COc1ccc(CNc2nc3c(c(=O)n(Cc4ccc(Cl)cc4)c(=O)n3C)n2C)cc1	?	16µM*	?	?	-30%	12%
Cc1ccc(S(=O)(=O)NCCCNS(=O)(=O)c2ccc(C)cc2)cc1	7%	15µM*	-2%	i	0%	1%
O=C(Nc1nnc(-c2ccc(Cl)cc2)o1)Nc1ccccc1F	17%	i	-5%	i	-2%	-5%
